From PubChem BioAssay
The entries come from a sample that favours hits as a whole.
Shiga inhibitor: Shiga toxin inhibition; actives 9.2% (n = 290,000); AID 2315; inhibition, % at 38.7 µM; Vero cells, Shiga toxin protein synthesis inhibition reporter; in the data active = inhibition mostly above about 28%, no sharp cut-off; inactive = mostly below about 43%; also: 0% is about no effect
LmPK inhibitor: blocks Leishmania mexicana pyruvate kinase activity. AID 1721. purified LmPK, Kinase-Glo ATP luminescence, 1 h. actives 0.37% (n = 290,000). Potency, µM (doses to about 57.5 µM), inactives show at the top dose activity change, negative = inhibition, usual class: inhibitors; also: potency is read from the fitted curve at half-maximal effect; % is scaled to controls: 0 for no effect and ±100 for the full control effect
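ATP generated from ADP (0.1 mM) and PEP (0.5 mM) by 0.1 nM LmPK over 1 h at room temperature (pH 7.2 imidazole buffer) was detected by coupled luciferase luminescence. Values were normalized to uninhibited and no-enzyme wells.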
Tb PYK inh: inhibitors of Trypanosoma brucei pyruvate kinase. AID 624173. Q57TT1. Potency, µM (doses to about 76.8 µM), for inactives: top-dose activity, negative = inhibition, most hits filed as inhibitors. TbPYK enzyme, Kinase-Glo Plus ATP luminescence, 45 min. actives 0.12% (n = 410,000); also: potency is read from the fitted curve at half-maximal effect; % is scaled to controls: 0 for no effect and ±100 for the full control effect; nearly all actives have a fitted effect of over 50% in size
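Screened from lowest to highest concentration, compounds were pinned into TbPYK/substrate mixtures, and ADP (130 uM final) was added. Plates sat at room temperature for 45 min prior to Kinase-Glo Plus detection by luminescence.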
CHX counter: counter-screen for Shiga toxin inhibitors: cycloheximide protein synthesis inhibition. AID 2314. cell reporter, cycloheximide protein synthesis inhibition counterscreen. actives 12% (n = 300,000). max response, %; in the data active = max response mostly above about 13%, no sharp cut-off; inactive = mostly below about 14%; also: read at 38.3 µM for the half of the compounds with a filed dose; 0% is about no effect
RE007 growth inh: less growth of the S. pombe RE007 Vpr strain | actives 0.21% (n = 360,000) | S. pombe RE007 Vpr strain, BacTiter-Glo ATP luminescence, 24 h | AID 651644 | Potency, µM (titrated, usually from 92.2 µM), inactives show at the top dose activity change, negative = less growth, actives largely listed as inhibitors; active = well fitted falling curve with a large enough effect; inconclusive = small, poorly fitted or top-dose-only effect; inactive = no such curve, though single readings can be large or run the other way; also: potency is read from the fitted curve at half-maximal effect; % is scaled to controls: 0 for no effect and ±100 for the full control effect; nearly all actives have a fitted effect of over 50% in size
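Fission yeast strain RE007, carrying one chromosomally integrated HIV-1 vpr copy, was seeded at OD 0.01 in PMG+AL medium with 23 nL pinned compound. After 24 h at 30 °C and 99% humidity, viability was read by BacTiter-Glo luminescence.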
Giardia FBPA inh: inhibitors of Giardia lamblia fructose-1,6-bisphosphate aldolase; A8B2U2; purified Giardia FBPA; Potency, µM (series often up to 59.6 µM), inactives show at the top dose activity, negative = inhibition, usual class: inhibitors; actives 0.71% (n = 290,000); AID 2451; also: potency is read from the fitted curve at half-maximal effect; % is scaled to controls: 0 for no effect and ±100 for the full control effect; nearly all actives have a fitted effect of over 55% in size
Target sequence (A8B2U2 whole entry, looked up): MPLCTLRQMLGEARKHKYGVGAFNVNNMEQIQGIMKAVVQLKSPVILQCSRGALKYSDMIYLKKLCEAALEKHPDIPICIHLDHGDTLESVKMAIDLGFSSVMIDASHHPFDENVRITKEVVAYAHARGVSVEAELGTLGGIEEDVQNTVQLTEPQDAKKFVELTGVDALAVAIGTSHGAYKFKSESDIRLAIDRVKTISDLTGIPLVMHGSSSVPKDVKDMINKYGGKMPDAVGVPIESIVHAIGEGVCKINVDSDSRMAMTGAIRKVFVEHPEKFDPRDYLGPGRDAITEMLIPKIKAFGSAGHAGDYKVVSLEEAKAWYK
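Giardia FBPA (40 nM reagent) was preincubated 10 min at RT with compound (up to 57.5 uM final), then substrate plus GAPDH/TPI/NAD/arsenate coupling system with diaphorase/resazurin was added; resorufin fluorescence (525/598 nm) was read after 20 min.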
* hit, by the source's call; ? = inconclusive; · = no result given; [ ] = remark or other dose. Unless noted, calls follow the shape of the dose curve; as a rule, active = well fitted curve in the direction sought with a large enough effect; inconclusive = small, poorly fitted or top-dose-only effect, or another doubt; inactive = no such curve, though single readings can be large; an effect the other way counts as inactive or inconclusive.

SMILES	Shiga inhibitor	LmPK inhibitor	Tb PYK inh	CHX counter	RE007 growth inh	Giardia FBPA inh
O=[N+]([O-])c1ccc(COc2cccc(CNc3ccc(F)cc3)c2)cc1	37*	-1%	-4%	35*	-11%	-6%
N#Cc1nc(COc2cccc(Cl)c2)oc1NCc1ccncc1	54	1%	-3%	18*	-13%	17%
CC[C@H](C)[C@H](NC(=O)[C@H](CO)NC(=O)[C@H](CC(C)C)NC(=O)[C@H](CO)NC(=O)[C@@H]1CCCN1C(=O)[C@H](CC(N)=O)NC(=O)[C@@H](N)CC(=O)O)C(=O)N[C@@H](CC(=O)O)C(=O)N[C@@H](CC(C)C)C(=O)N[C@H](C(=O)N[C@@H](Cc1ccccc1)C(=O)N[C@@H](Cc1cnc[nH]1)C(=O)N[C@@H](CC(C)C)C(=O)N[C@@H](CC(C)C)C(=O)N[C@@H](CCCNC(=N)N)C(=O)N[C@H](C(=O)N[C@@H](CC(C)C)C(=O)N[C@@H](CC(C)C)C(=O)N[C@@H](CCC(=O)O)C(=O)N[C@@H](CC(C)C)C(=O)N[C@@H](C)C(=O)N[C@@H](CCCNC(=N)N)C(=O)N[C@H](C(=O)N[C@@H](CCC(N)=O)C(=O)N[C@@H](CO)C(=O)N[C@@H](CCC(N)=O)C(=O)N[C@@H](CCCNC(=N)N)C(=O)N[C@@H](CCC(=O)O)C(=O)N[C@@H](CCCNC(=N)N)C(=O)N[C@@H](C)C(=O)N[C@@H](CCC(=O)O)C(=O)N[C@@H](CCC(N)=O)C(=O)N[C@@H](CC(N)=O)C(=O)N[C@@H](CCCNC(=N)N)C(=O)N[C@H](C(=O)N[C@H](C(=O)N[C@@H](Cc1ccccc1)C(=O)N[C@@H](CC(=O)O)C(=O)N[C@@H](CO)C(=O)N[C@H](C(N)=O)C(C)C)[C@@H](C)CC)[C@@H](C)CC)[C@@H](C)O)[C@@H](C)O)[C@@H](C)O	17*	·	·	-7	·	5%
CSCCC(=O)N1CCC(n2nccc2NC(=O)c2ccc3c(c2)OCO3)CC1	65*	-13%	-1%	54*	50%	·
CCc1ccc(CN(Cc2cn[nH]c2-c2ccc(OC)cc2)C(=O)Nc2ccc(C)c(F)c2)cc1	·	·	0%	·	·	·
COC(=O)c1ccccc1NC(=O)CSc1nc2ccccc2nc1Cc1ccccc1OC	·	·	5%	·	·	·
COc1ccc2c(c1)C(=O)CC(c1ccc3c(c1)OCCO3)O2 (configuration not stated)	61*	11%	0%	43*	42%	5%
Cc1cccc(NC(=O)COc2ccc(Br)cc2)n1	72*	-13%	1%	62*	?	-1%
COc1cc(C)ccc1OCc1cc(C(=O)N2C[C@H]3CC[C@H]2C3)no1	22	1%	0%	21*	-3%	·
COC(=O)/C(=C\Nc1ccc(Cl)cc1Cl)NC(=O)c1ccccc1	3	8%	-3%	-2	-18%	-4%
COc1ccc(CCNC(=O)CN2C(=O)COc3ccccc32)cc1OC	·	·	-2%	·	·	·
COc1ccc(-c2csc(Nc3ccccc3)[n+]2Cc2ccccc2)cc1	55*	1%	1%	38*	-6%	-7%
CCc1ccc(NC(=O)CCCc2nnc3n(CC(C)C)c(=O)c4sccc4n23)cc1	·	·	4%	·	·	·
COCCn1c(C)cc(C2=NNC(=Nc3ccccc3F)SC2)c1C	104*	10%	?	95*	-10%	-11%
Nc1ccccc1SSc1ccccc1N	127*	19%	?	69*	·	?
Cc1occc1C(=O)N/N=C/c1cccnc1	75*	?	-4%	25*	-3%	0%
CC(=O)N1CCN(c2ccccc2NC(=O)COc2ccc(Cl)cc2Cl)CC1	-10	3%	4%	-2	22%	-7%
C[C@@H]1CC[C@@]2(OC1)OC1CC3C4CC=C5CC(O)CCC5(C)C4CCC3(C)C1[C@@H]2C (some centres not stated)	·	·	·	·	·	-1%
S=C(NCCc1ccccn1)NC1CC2CCC1C2 (configuration not stated)	43	0%	-3%	27*	159%	2%
COc1ccc(NC2=NCC(=O)N2Cc2cccs2)cc1	-14	0%	14%	1	-15%	-4%
Cc1ccc(N2CCN(C3=NC(=O)C(Cc4ccccc4)S3)CC2)cc1 (configuration not stated)	-9	-2%	-11%	-1	8%	3%
COc1ccc(-n2nc3c(c2NC(=O)CBr)CSC3)cc1	-6	0%	-7%	-4	20%	26%
O=C1C2CCN(CC2)[C@@H]1Cc1ccc2ccccc2c1O	40*	4%	1%	33*	1%	?
CC(C)(C)c1ccc(NC(=S)NCCc2ccccn2)cc1	29	5%	-24%	17*	-20%	-2%
